Shown are actives, neighbours in structure and some others; about 11% of the full set was active somewhere.
Insulin prom up – MIN6 insulin promoter up-regulation. MIN6 insulin promoter-GFP reporter, high-content imaging; hits give high values. z-score at 5 µM. 0.3% of 190,000 active. AID 1625;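 active = z-score above 3 at 5 µM with at least 500 cells counted in the well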
Autophagy mod – autophagy modulation, high-content screen; AID 463193; MEF GFP-LC3 puncta imaging; test concentration mostly 10 µM; calls only at 10 µM (by protocol); 0.98% of 190,000 active;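 active = percentage of spot-positive cells more than 3 SD above its plate mean, without a fluorescence outlier flag or 80% toxicity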
INS promoter inh – TRM-6 insulin promoter activity inhibition; AID 1273; 0.9% of 130,000 active; TRM-6 cells (human fetal islet line), insulin promoter-eGFP reporter, imaging; reporter expression induced with tamoxifen; inhibition, % at 2 µM;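 active = inhibition above the mean plus 3 SD, with well images judged a real hit on visual review, cut at about 60% in these data, passing the limit was not always enough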
L major viab – inhibitors of Leishmania major promastigote growth. inhibition, % at 10 µM. Leishmania major promastigotes, resazurin fluorescence viability. 9% of 200,000 active; in the data active = inhibition above about 50%;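 note: promastigotes grown with compound for 44 hours at 28 °C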
WT yeast gro inh – growth inhibition of WT yeast, mitochondrial fusion screen. 2.1% of 190,000 active. mitochondrial fusion phenotypic screen, WT strain. inhibition, % at 10 µM; in the data active = inhibition above about 58%; tested in S. cerevisiae
Numbers stand for hits; - = inactive; . = not tested or not shown; + = active, no number.

SMILES	Insulin prom up	Autophagy mod	INS promoter inh	L major viab	WT yeast gro inh
Cc1cccc(C(=O)c2c[nH]cc2-c2ccccc2)c1	-	-	-	-	-
O=C(/C=C/c1ccccc1)c1cc(Br)ccc(=O)c1O	-	-	-	77.4	-
COc1cc(NC(=O)c2ccccn2)cc(OC)c1OC	-	-	.	-	-
CCOC(=O)C1=C(c2ccccc2)NC(=O)NC1c1cc(Cl)c(O)c(OC)c1 (stereo not given)	-	-	-	-	-
O=C(CCCOc1ccc(Cl)cc1Cl)N/N=C/c1ccccc1	-	-	-	-	-
CC(C)n1cc(/C=N\NC(=O)c2cc3c(ccc4ccccc43)o2)c2ccccc21	-	-	-	97	-
CCCCNCc1cc(OCC)c(OCC)cc1Br	-	-	.	-	-
N/C(=N\O)c1ccccc1N1CCCCC1	-	-	.	-	-
Cc1ccc(C(=O)N2CC(C)SC2=Nc2cccc(S(=O)(=O)N(C)C)c2)cc1 (stereo not given)	-	-	.	95	-
CC(=O)c1cccc(CN2CCN(Cc3ccc(C)cc3)C(CCO)C2)c1 (stereo not given)	-	-	.	79	-
CN(C)S(=O)(=O)c1ccc(Cl)c(C(=O)Nc2ccccc2[N+](=O)[O-])c1	-	-	-	61	-
O=C(Nc1ccc(Cc2ccncc2)cc1)C1CCC(N2C(=O)C3CC=CCC3C2=O)CC1 (stereo not given)	-	-	-	-	-
Clc1ccc(Cn2c(/C=C/c3ccco3)nc3ccccc32)cc1	-	-	-	50	76
CCOC(=O)C1(CCOc2ccccc2)CCN(Cc2ccc3c(c2)OCCO3)CC1	-	-	.	85.9	-
COc1cc(OC)cc(-c2nc3ccccc3c(=O)n2OC(=O)c2ccc(C)c(C)c2)c1	-	-	-	73	-
CC(NS(=O)(=O)/C=C/c1ccccc1)C(=O)NCCc1ccc(S(N)(=O)=O)cc1 (stereo not given)	-	-	.	-	-
COc1nc(Nc2ccc([N+](=O)[O-])cc2)nc(NC2CCCCC2)n1	-	-	-	89	88
C=CCc1ccccc1OCC(O)CN(C(C)C)C(C)C (stereo not given)	-	-	.	100	-
CC(C)NCCOCCSc1ccc(Cl)cc1	-	-	-	90	-
CCNC(=O)N1CCN(C(=O)NCC)CC1	-	-	.	-	-
CCOC(=O)c1c(C)n(-c2ccc(C)cc2)c2c(C(C(C)=O)C(=O)O)c(Br)c(O)c(O)c12 (stereo not given)	-	-	-	50	-
COc1ccc(/C=C/C(=O)Nc2ccncc2)cc1OC	-	-	.	-	-
O=C(NNc1ccc(Cl)cc1)c1cccs1	-	.	.	.	.
Cc1ccc(C(=O)O/N=C(\N)c2cccc([N+](=O)[O-])c2)cc1	-	-	-	-	-
CCCn1c(C)cc(C(=O)COc2ccc(-c3nnco3)cc2)c1C	-	-	-	-	-
SMILES	Insulin prom up	Autophagy mod	INS promoter inh	L major viab	WT yeast gro inh
CC(C)(C)Nc1nc(SCc2ccccc2)nc(N2CCOCC2)n1	-	-	-	-	66
CCOc1ccc(C(CC(=O)O)n2cnnn2)cc1 (stereo not given)	-	-	-	-	-
CCN(CC)S(=O)(=O)c1ccc(N2CCCCC2)c(C(=O)Nc2ccccc2N2CCOCC2)c1	-	-	-	-	-
CC1(C)CC(N=Cc2c(O)n(Cc3ccc4c(c3)OCO4)c(=O)c3ccccc23)CC(C)(C)N1	-	-	.	101	-
c1ccc(-n2ncc3c2ncn2cnnc32)cc1	-	-	-	-	-
O=C(Nc1cccc(S(=O)(=O)N2CCCCC2)c1)Nc1ccc(Cl)cc1Cl	-	-	-	60	82
c1cncc(-c2nc3ccccc3s2)c1	-	.	.	.	.
Cc1ccc(NC(=S)N(CCN(C)C)Cc2cc3cccc(C)c3[nH]c2=O)cc1	-	-	-	-	-
Cc1ccc(NC(=S)NCCCN2CCOCC2)cc1C	-	.	.	.	.
CCOC(=O)c1c(Cc2cccc(Cl)c2)c[nH]c1C	-	-	.	-	-
O=C(Nc1ncc(Cc2ccc(C(F)(F)F)cc2)s1)c1ccc(-c2cccc([N+](=O)[O-])c2)o1	-	-	.	90	-
COc1ccc(C(=O)Oc2c(CN3CCOCC3)cc(Cl)c3cccnc23)cc1OC	.	.	.	96.6	-
Cc1c(NC(=O)Cn2cnc3c(=O)n(C)c(=O)n(C)c32)cccc1-c1nc2ccccc2o1	.	-	-	-	.
Cc1ccc(/C=C/C(=O)Nc2nnc(C)s2)o1	-	-	-	54.6	-
COCCCNCCCOc1ccc(Cl)cc1C(C)(C)C	-	-	-	100	-
CC(C)Oc1ccc(CNCCC2(C(C)C)CCOC(C)(C)C2)cc1 (stereo not given)	-	-	-	95.5	-
Cc1c(C(=O)Nc2ccccc2[N+](=O)[O-])csc1-c1ccccc1	-	-	.	-	74
C=CCN=C(NC#N)SC	-	.	.	.	.

Compound activity from PubChem.
